Shiga toxin inh = inhibitors of Shiga toxin in Vero cells. 290,000 compounds, 9.2% hits. inhibition, % at 38.7 µM. Vero cells, Shiga toxin protein synthesis inhibition reporter. AID 2315; in the data active = inhibition mostly above about 28%, no sharp cut-off; inactive = mostly below about 43%
Cycloheximide cs = affects cycloheximide protein synthesis inhibition readout, counter-screen; 300,000 compounds, 12% hits; cell reporter, cycloheximide protein synthesis inhibition counterscreen; max response, %; in the data active = max response mostly above about 13%, no sharp cut-off; inactive = mostly below about 14%; also: read at 38.3 µM for the half of the compounds with a filed dose
Sm TGR inh = inhibitors of Schistosoma mansoni thioredoxin glutathione reductase. purified TGR, DTNB reduction, TNB absorbance 405 nm. Potency, µM (highest dose often 114 µM), most hits filed as inhibitors. 360,000 compounds, 3% hits. AID 485364; also: nearly all actives have a fitted effect of over 60% in size
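Kinetic colorimetric format: TGR-catalysed, NADPH-driven DTNB reduction monitored via TNB absorbance. Enzyme dispensed at 20 nM; compound exposure 15 min at room temperature before reaction start.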
TbPYK inhibitor = blocks Trypanosoma brucei pyruvate kinase. 410,000 compounds, 0.12% hits. Potency, µM (doses to about 76.8 µM), hits mostly inhibitors. AID 624173. TbPYK enzyme, Kinase-Glo Plus ATP luminescence, 45 min; also: nearly all actives have a fitted effect of over 50% in size
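Luminescence from Kinase-Glo Plus, added after a 45-minute room-temperature reaction, served as the end-point read-out. The enzyme and substrate were preincubated with compound before ADP (130 uM final) initiated turnover. Concentration-effect curves came from normalized qHTS data.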
LmPK inhibitor = blocks Leishmania mexicana pyruvate kinase activity; purified LmPK, Kinase-Glo ATP luminescence, 1 h; Potency, µM (doses to about 57.5 µM), most hits filed as inhibitors; 290,000 compounds, 0.37% hits; AID 1721
Target sequence (Q27686 whole entry, looked up): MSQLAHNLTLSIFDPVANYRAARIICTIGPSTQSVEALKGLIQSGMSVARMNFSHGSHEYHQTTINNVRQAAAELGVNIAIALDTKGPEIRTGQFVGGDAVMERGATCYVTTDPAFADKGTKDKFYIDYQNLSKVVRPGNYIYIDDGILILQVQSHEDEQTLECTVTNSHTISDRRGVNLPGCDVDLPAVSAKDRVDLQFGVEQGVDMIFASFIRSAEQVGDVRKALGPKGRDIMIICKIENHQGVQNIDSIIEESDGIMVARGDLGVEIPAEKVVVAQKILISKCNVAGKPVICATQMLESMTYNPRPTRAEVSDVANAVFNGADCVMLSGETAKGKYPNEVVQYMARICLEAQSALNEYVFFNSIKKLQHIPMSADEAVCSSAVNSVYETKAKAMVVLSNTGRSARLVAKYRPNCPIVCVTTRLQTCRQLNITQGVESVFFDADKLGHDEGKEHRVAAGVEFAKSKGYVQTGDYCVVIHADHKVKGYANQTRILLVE
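Kinase-Glo luminescence read after 1 h RT reaction of 0.1 nM LmPK with 0.5 mM PEP and 0.1 mM ADP. Activity scaled between uninhibited and enzyme-free controls.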
Giardia FBPA inh = Giardia lamblia aldolase inhibition. purified Giardia FBPA. 290,000 compounds, 0.71% hits. A8B2U2. Potency, µM (titrated, usually from 59.6 µM), hits mostly inhibitors; also: nearly all actives have a fitted effect of over 55% in size
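Giardia FBPA (40 nM reagent) was preincubated 10 min at RT with compound (up to 57.5 uM final), then substrate plus GAPDH/TPI/NAD/arsenate coupling system with diaphorase/resazurin was added; resorufin fluorescence (525/598 nm) was read after 20 min.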
Large screens that a line does not name were inactive. The entries come from a sample that favours hits as a whole. Unless noted, calls follow the shape of the dose curve; as a rule, active = well fitted curve in the direction sought with a large enough effect; inconclusive = small, poorly fitted or top-dose-only effect, or another doubt; inactive = no such curve, though single readings can be large; an effect the other way counts as inactive or inconclusive.

CC1(C(=O)NS(=O)(=O)Cc2ccccc2C(F)(F)F)CCN1C(=O)c1ccccc1 (configuration not stated)	none (no result: Shiga toxin inh, Cycloheximide cs, Sm TGR inh, LmPK inhibitor, Giardia FBPA inh)
Cc1ccc(CCNC(=O)CCCn2c(=O)c3ccccc3n(Cc3ccccc3C)c2=O)cc1	none (no result: Shiga toxin inh, Cycloheximide cs, LmPK inhibitor, Giardia FBPA inh)
CCn1c(Cc2cccn2C)nnc1SCC(=O)c1ccc(C)cc1	Shiga toxin inh 129.1, Cycloheximide cs 34.9
CC(=O)c1cc(C#N)c(SCC(=O)OC(C)(C)C)nc1C	Cycloheximide cs 19
CCOC(=O)C1(Cc2cccc(Cl)c2)CCCN(C(=O)c2cc(C)[nH]n2)C1 (configuration not stated)	none (no result: Giardia FBPA inh)
Cc1ccn2c(=O)cc(COc3ccc(NC(=O)COc4ccc(C)c(C)c4)cc3)nc2c1	none (no result: Shiga toxin inh, Cycloheximide cs, LmPK inhibitor, Giardia FBPA inh)
COc1cc(C(=O)Nc2nnc(Cc3ccccc3)s2)cc(OC)c1OC	none
COc1ccc(/C=C/C(=O)N2CCN(S(=O)(=O)c3ccccc3Br)CC2)cc1OC	none (no result: Shiga toxin inh, Cycloheximide cs, Sm TGR inh, LmPK inhibitor, Giardia FBPA inh)
O=C1CCN(c2ccc([N+](=O)[O-])cc2F)CC1	Sm TGR inh 40µM
COC(=O)[C@@H]1C[C@H]2CC[C@H](O)C[C@H]2N1Cc1c(F)cccc1Cl	none (no result: Shiga toxin inh, Cycloheximide cs, Sm TGR inh, TbPYK inhibitor, LmPK inhibitor)
O=c1[nH]sc2cc(F)ccc12	TbPYK inhibitor inconclusive, Giardia FBPA inh inconclusive
C/C(=N\NC(=O)c1ccc(Cl)cc1)c1cccc(NC(=O)C(C)C)c1	Cycloheximide cs 17
Nc1cnccc1C(=O)O	Giardia FBPA inh 12.6µM
COc1ccc(CN2CCCC(C(=O)N3CCCCC3)C2)c(OC)c1 (configuration not stated)	Giardia FBPA inh inconclusive
CCCCn1c(N)c(N(Cc2ccccc2OC)C(=O)CN2C(=O)NC3(CCCC3)C2=O)c(=O)[nH]c1=O	Sm TGR inh 56µM (no result: Shiga toxin inh, Cycloheximide cs, LmPK inhibitor, Giardia FBPA inh)
COc1ccc(N(C)C(=O)c2nc(-c3cccc(F)c3)n3c2CCCCC3)c(OC)c1	none (no result: Shiga toxin inh, Cycloheximide cs, LmPK inhibitor, Giardia FBPA inh)
COCc1cc(=O)n2[nH]cc(-c3ccccc3)c2n1	Cycloheximide cs 19, Giardia FBPA inh inconclusive (no result: Shiga toxin inh)
C=CCNC(=S)N/N=C/c1ccc(-c2ccc(Cl)cc2Cl)o1	none (no result: Shiga toxin inh, Cycloheximide cs, Sm TGR inh, LmPK inhibitor, Giardia FBPA inh)
OCc1c(OCc2cccc(F)c2)ccc2ccccc12	Cycloheximide cs 25.4 (no result: Shiga toxin inh)
CC(=O)c1c(C)[nH]c(C(=O)NCCc2cccc(C)c2)c1C	Shiga toxin inh 80, Cycloheximide cs 45
CCOc1ccc(Nc2nc(N)c3ccccc3n2)cc1	TbPYK inhibitor inconclusive, Giardia FBPA inh inconclusive
CCOC(=O)c1csc(-c2ccc([N+](=O)[O-])cc2)n1	Shiga toxin inh 89.6, Cycloheximide cs 40.3
CCOC(=O)c1cc(-c2cccc([N+](=O)[O-])c2)on1	none
COC(=O)c1cccc(C(=O)Oc2cccc(Br)c2)n1	Sm TGR inh inconclusive
O=C(O)CN1C(=O)/C(=C\c2ccc(OC(=O)c3ccco3)cc2)SC1=S	Giardia FBPA inh inconclusive
CCOC(=O)CSc1nc(N)c(C#N)c(-c2ccc(OC)cc2)c1C#N	none
COc1cc(C(=O)N/N=C/c2ccc(OC(=O)c3cccc(C)c3)cc2)ccc1O	none
O=S(=O)(Nc1cccc(-c2ccc(N3CCCCC3)nn2)c1)c1ccc(Cl)s1	none (no result: Shiga toxin inh, Cycloheximide cs, LmPK inhibitor, Giardia FBPA inh)
Cn1c(SCc2ccccc2)nnc1C1CCCNC1 (configuration not stated)	Sm TGR inh 45µM
COc1ccc(OCCOc2cccc(C=C3C(=O)NC(=O)NC3=O)c2)cc1	Shiga toxin inh 33, Cycloheximide cs 33, Sm TGR inh 11µM (no result: TbPYK inhibitor)
O=C(Nc1cccc(C(F)(F)F)c1)c1ccc(F)c(S(=O)(=O)N2CCc3ccccc3C2)c1	none (no result: Shiga toxin inh, Cycloheximide cs, LmPK inhibitor, Giardia FBPA inh)
CCN(CC)c1ccc(/C=C(\C#N)C(=O)NCc2ccco2)cc1	Shiga toxin inh 43, Cycloheximide cs 36 (no result: TbPYK inhibitor)
C/C(=N\NC(=O)c1cccc(Cl)c1)c1cccc(NC(=O)C(C)C)c1	Shiga toxin inh 46, Cycloheximide cs 30
CS(=O)(=O)N(CC(=O)Nc1ccc2c(c1)OCCO2)Cc1ccc(Cl)cc1	Shiga toxin inh 33, Cycloheximide cs 22
Cc1cc(C)c2[nH]c(=O)c(C(c3nnnn3C(C)(C)C)N(Cc3ccco3)CC3CCCO3)cc2c1 (configuration not stated)	Sm TGR inh 45µM, Giardia FBPA inh inconclusive
CC1CC(C)CN(C(=O)c2ccc(-c3ccc([N+](=O)[O-])cc3)o2)C1 (configuration not stated)	Sm TGR inh 3.2µM (no result: Shiga toxin inh, Cycloheximide cs, LmPK inhibitor, Giardia FBPA inh)
Cc1ccc(SCC(=O)N/N=C/c2ccco2)cc1	none
CNC(=S)N1N=C(c2ccc(C)cc2)CC1c1ccc(OC)cc1 (configuration not stated)	none
Cc1cccc(-n2ncc3c(N4CCCCCC4)ncnc32)c1	none (no result: Shiga toxin inh, Cycloheximide cs, LmPK inhibitor, Giardia FBPA inh)
COc1cccc(C(=O)Nc2ccc(NC(C)=O)cc2)c1	Cycloheximide cs 28, LmPK inhibitor inconclusive
COc1ccc(/C=C/C2=NNC(=O)CC2)cc1	Cycloheximide cs 27
CSc1nc(N)nc(SCC(=O)OC(C)C)c1C#N	none
CC(CNC(=O)c1cc2cc(S(=O)(=O)N3CCCCC3)ccc2n1C)c1ccccc1 (configuration not stated)	none (no result: Shiga toxin inh, Cycloheximide cs, LmPK inhibitor, Giardia FBPA inh)
Cc1ccc(C(=O)Nc2nc3ccccc3s2)s1	Cycloheximide cs 52
Fc1ccc(OCc2nc3ccccc3s2)cc1	Shiga toxin inh 113.9, Cycloheximide cs 52.5, LmPK inhibitor inconclusive
CSc1nnc(NC(=O)c2nc(S(=O)(=O)Cc3ccccc3F)ncc2Cl)s1	Shiga toxin inh 36, Cycloheximide cs 51, Sm TGR inh 28µM, Giardia FBPA inh inconclusive
C/C(=N\OC(=O)c1c(-c2c(F)cccc2Cl)noc1C)c1nccs1	none
CCOC(=O)c1sc2nc(CN3CCCCC3)nc(Cl)c2c1C	none
COc1ccc(-c2nnc(SCC(=O)c3cccs3)n2-c2ccc(Cl)cc2)cc1	Shiga toxin inh 75, Cycloheximide cs 40
COc1ccc(-n2c(C)cc(C(=O)CN3CCCCC3)c2C)cc1	none
CC(C)CC(=O)Nc1ncc([N+](=O)[O-])s1	Shiga toxin inh 84, Cycloheximide cs 41
N/C(Cc1nc(-c2ccc(F)cc2)cs1)=N\O	Shiga toxin inh 43, Cycloheximide cs 22
O=C(NCCN1CCOCC1)c1ccc(-c2ccccc2)cc1	Cycloheximide cs 25
c1ccc2c(-c3cccc4nccn34)cncc2c1	none (no result: Shiga toxin inh, Cycloheximide cs, Sm TGR inh, LmPK inhibitor, Giardia FBPA inh)
CCOC(=O)c1c(C)cc(O)c(C=O)c1O	none (no result: Shiga toxin inh, Cycloheximide cs, Sm TGR inh, TbPYK inhibitor, LmPK inhibitor)

Screens from PubChem BioAssay.
